Publication PMC7862700, “An all-to-all approach to the identification of sequence-specific readers for epigenetic DNA modifications on cytosine”

Experiments:
Experiment in all cases: DAPPL (digital affinity profiling via proximity ligation, sequencing); 10 mM Tris-HCl pH 7.5, 50 mM NaCl, 1 mM DTT, 4% glycerol, room temperature, 30 min; GST-TFs on glutathione beads, 16-mer random dsDNA library, 0.1% formaldehyde crosslink after washing; high values mean tight binding
Conditions in all cases: protein: recombinant; tags: N-terminal GST; dsDNA, one strand shown
[1] = molecular target: T1, ERF (Homo sapiens, UniProt P50548 1-548)
T1 sequence: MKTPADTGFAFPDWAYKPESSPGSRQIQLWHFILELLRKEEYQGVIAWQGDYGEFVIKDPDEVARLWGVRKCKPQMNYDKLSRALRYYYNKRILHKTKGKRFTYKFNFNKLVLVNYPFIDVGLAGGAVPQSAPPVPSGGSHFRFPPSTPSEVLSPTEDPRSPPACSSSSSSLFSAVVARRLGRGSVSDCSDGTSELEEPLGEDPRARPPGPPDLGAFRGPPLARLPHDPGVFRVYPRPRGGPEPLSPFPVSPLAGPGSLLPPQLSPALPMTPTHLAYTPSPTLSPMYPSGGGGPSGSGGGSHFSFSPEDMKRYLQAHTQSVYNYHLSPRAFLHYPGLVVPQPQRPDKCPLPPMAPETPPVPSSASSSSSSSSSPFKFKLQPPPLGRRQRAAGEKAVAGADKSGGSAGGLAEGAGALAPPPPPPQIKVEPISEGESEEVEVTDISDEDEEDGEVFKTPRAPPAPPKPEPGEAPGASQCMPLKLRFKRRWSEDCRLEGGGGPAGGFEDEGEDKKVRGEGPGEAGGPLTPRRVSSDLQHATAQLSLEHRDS
Procedure, shortened: (§1)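 The binding signal reported is, for every hexamer, its read frequency for a factor over its read frequency for the tag-only sample. Reads came from pools of yeast-expressed, GST-fused human transcription factors on glutathione beads, barcoded with DNA and mixed with that sample, which were incubated with 200 nmole of a random double-stranded 16-mer DNA library in Tris/NaCl/DTT/glycerol buffer at room temperature for 30 min. After washing, the pools were crosslinked with 0.1% formaldehyde, proximity-ligated with BsaI/T4 ligase for 1 h at 37 °C, PCR-amplified and sequenced on an Illumina NextSeq500.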

[2] = molecular target: T2, ETV3L (Homo sapiens, UniProt Q6ZN32 1-361)
T2 sequence: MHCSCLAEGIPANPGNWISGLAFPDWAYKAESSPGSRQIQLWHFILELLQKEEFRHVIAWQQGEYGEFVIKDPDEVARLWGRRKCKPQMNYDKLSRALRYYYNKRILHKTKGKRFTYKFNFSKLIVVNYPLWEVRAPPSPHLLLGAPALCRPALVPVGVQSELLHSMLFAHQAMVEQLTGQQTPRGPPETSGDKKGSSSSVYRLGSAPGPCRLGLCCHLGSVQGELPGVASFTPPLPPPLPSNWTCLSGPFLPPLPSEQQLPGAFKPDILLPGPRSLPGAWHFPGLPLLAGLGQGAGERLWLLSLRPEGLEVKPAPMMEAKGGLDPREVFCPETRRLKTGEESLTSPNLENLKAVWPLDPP
Procedure, shortened: as §1

[3] = molecular target: T3, ETS2 (Homo sapiens, UniProt P15036 1-469)
T3 sequence: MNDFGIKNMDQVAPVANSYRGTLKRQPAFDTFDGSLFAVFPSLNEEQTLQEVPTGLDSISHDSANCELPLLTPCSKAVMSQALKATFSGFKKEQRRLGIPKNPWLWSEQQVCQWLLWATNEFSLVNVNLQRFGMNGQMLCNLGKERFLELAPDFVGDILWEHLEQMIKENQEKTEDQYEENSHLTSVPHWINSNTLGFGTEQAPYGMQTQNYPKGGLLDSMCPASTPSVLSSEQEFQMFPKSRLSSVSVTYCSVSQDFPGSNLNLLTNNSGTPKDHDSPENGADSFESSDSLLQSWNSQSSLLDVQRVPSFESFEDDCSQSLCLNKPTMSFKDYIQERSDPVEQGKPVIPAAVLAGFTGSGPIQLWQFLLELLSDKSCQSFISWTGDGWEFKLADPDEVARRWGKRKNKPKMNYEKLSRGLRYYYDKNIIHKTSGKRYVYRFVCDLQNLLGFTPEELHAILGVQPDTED
Procedure, shortened: as §1

[4] = molecular target: T4, SPDEF (Homo sapiens, UniProt O95238 1-335)
T4 sequence: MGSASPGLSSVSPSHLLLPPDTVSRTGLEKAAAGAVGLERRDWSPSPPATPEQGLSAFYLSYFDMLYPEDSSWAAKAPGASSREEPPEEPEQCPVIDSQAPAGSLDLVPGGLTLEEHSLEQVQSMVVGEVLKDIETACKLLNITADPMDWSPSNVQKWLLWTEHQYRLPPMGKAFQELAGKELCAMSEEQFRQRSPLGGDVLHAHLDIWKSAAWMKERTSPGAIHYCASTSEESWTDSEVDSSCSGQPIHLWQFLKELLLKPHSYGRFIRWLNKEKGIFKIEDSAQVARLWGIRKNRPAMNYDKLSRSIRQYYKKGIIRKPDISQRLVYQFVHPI
Procedure, shortened: as §1

[5] = molecular target: T5, ETV7 (Homo sapiens, UniProt Q9Y603 1-341)
T5 sequence: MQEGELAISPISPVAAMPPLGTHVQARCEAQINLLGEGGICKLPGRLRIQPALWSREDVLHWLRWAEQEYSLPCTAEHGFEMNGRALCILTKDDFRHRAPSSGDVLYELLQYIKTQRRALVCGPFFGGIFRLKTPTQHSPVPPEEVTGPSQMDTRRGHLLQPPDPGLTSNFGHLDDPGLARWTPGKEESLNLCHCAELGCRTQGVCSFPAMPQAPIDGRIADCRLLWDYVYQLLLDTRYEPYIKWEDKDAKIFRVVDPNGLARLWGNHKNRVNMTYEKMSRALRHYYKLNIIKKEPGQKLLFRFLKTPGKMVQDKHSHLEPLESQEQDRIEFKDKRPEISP
Procedure, shortened: as §1

[6] = molecular target: T6, ELF5 (Homo sapiens, UniProt Q9UKW6-2 1-255)
T6 sequence: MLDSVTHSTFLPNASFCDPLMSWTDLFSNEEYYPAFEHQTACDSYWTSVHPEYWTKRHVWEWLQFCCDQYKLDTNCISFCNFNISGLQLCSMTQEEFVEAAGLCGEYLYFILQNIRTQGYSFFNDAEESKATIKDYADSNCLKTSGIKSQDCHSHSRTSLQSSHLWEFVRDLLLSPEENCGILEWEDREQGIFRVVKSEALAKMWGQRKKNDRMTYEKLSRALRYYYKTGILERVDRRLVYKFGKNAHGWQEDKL
Procedure, shortened: as §1

[7] = molecular target: T7, ETV3 (Homo sapiens, UniProt P41162-2 1-143)
T7 sequence: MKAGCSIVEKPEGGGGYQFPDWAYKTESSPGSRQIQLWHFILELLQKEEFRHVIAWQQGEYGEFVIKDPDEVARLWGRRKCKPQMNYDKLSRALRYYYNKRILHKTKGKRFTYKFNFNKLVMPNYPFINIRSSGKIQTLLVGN
Procedure, shortened: as §1

[8] = molecular target: ETV6 (Homo sapiens, UniProt P41212 1-452)
Procedure, shortened: as §1

Chain of ETV6 (P41212 whole entry): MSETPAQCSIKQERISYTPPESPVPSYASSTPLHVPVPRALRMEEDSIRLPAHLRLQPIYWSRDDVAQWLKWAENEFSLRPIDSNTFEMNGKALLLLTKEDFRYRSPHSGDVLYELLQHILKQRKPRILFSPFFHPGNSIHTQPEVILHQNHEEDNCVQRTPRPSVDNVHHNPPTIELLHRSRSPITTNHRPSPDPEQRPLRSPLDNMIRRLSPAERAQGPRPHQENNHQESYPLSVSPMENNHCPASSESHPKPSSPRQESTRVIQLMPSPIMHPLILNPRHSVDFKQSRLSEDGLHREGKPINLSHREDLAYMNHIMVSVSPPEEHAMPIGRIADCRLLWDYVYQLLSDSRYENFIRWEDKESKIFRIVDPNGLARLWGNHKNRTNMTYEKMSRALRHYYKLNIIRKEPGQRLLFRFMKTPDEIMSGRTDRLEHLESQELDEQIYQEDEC

Sequence | binding signal [1] | binding signal [2] | binding signal [3] | binding signal [4] | binding signal [5] | binding signal [6] | binding signal [7] | binding signal [8]
TACAAC | 1.1 fold enrichment (6-mer frequency, TF over GST control) | 1.11 fold enrichment (6-mer frequency, TF over GST control) | 1.12 fold enrichment (6-mer frequency, TF over GST control) | 1.17 fold enrichment (6-mer frequency, TF over GST control) | 1.09 fold enrichment (6-mer frequency, TF over GST control) | 1.09 fold enrichment (6-mer frequency, TF over GST control) | 1.15 fold enrichment (6-mer frequency, TF over GST control) | 1.11 fold enrichment (6-mer frequency, TF over GST control)
TCTGTT | 1.43 fold enrichment (6-mer frequency, TF over GST control) | 1.32 fold enrichment (6-mer frequency, TF over GST control) | 1.48 fold enrichment (6-mer frequency, TF over GST control) | 1.35 fold enrichment (6-mer frequency, TF over GST control) | 1.46 fold enrichment (6-mer frequency, TF over GST control) | 1.4 fold enrichment (6-mer frequency, TF over GST control) | 1.25 fold enrichment (6-mer frequency, TF over GST control) | 1.35 fold enrichment (6-mer frequency, TF over GST control)
CATGGT | 1.24 fold enrichment (6-mer frequency, TF over GST control) | 1.27 fold enrichment (6-mer frequency, TF over GST control) | 1.25 fold enrichment (6-mer frequency, TF over GST control) | 1.13 fold enrichment (6-mer frequency, TF over GST control) | 1.16 fold enrichment (6-mer frequency, TF over GST control) | 1.16 fold enrichment (6-mer frequency, TF over GST control) | 1.25 fold enrichment (6-mer frequency, TF over GST control) | 1.2 fold enrichment (6-mer frequency, TF over GST control)
TCAAGG | 1.09 fold enrichment (6-mer frequency, TF over GST control) | 1.03 fold enrichment (6-mer frequency, TF over GST control) | 1.04 fold enrichment (6-mer frequency, TF over GST control) | 1.12 fold enrichment (6-mer frequency, TF over GST control) | 1.17 fold enrichment (6-mer frequency, TF over GST control) | 1.14 fold enrichment (6-mer frequency, TF over GST control) | 1.12 fold enrichment (6-mer frequency, TF over GST control) | 1.14 fold enrichment (6-mer frequency, TF over GST control)
TTCCGT | 1.61 fold enrichment (6-mer frequency, TF over GST control) | 1.85 fold enrichment (6-mer frequency, TF over GST control) | 1.94 fold enrichment (6-mer frequency, TF over GST control) | 1.91 fold enrichment (6-mer frequency, TF over GST control) | 1.6 fold enrichment (6-mer frequency, TF over GST control) | 2.76 fold enrichment (6-mer frequency, TF over GST control) | 2.16 fold enrichment (6-mer frequency, TF over GST control) | 2.02 fold enrichment (6-mer frequency, TF over GST control)
TATGGT | 1.18 fold enrichment (6-mer frequency, TF over GST control) | 1.24 fold enrichment (6-mer frequency, TF over GST control) | 1.33 fold enrichment (6-mer frequency, TF over GST control) | 1.35 fold enrichment (6-mer frequency, TF over GST control) | 1.21 fold enrichment (6-mer frequency, TF over GST control) | 1.24 fold enrichment (6-mer frequency, TF over GST control) | 1.34 fold enrichment (6-mer frequency, TF over GST control) | 1.24 fold enrichment (6-mer frequency, TF over GST control)
GACCTG | 1.13 fold enrichment (6-mer frequency, TF over GST control) | 1.33 fold enrichment (6-mer frequency, TF over GST control) | 1.19 fold enrichment (6-mer frequency, TF over GST control) | 1.12 fold enrichment (6-mer frequency, TF over GST control) | 1.17 fold enrichment (6-mer frequency, TF over GST control) | 1.21 fold enrichment (6-mer frequency, TF over GST control) | 1.17 fold enrichment (6-mer frequency, TF over GST control) | 1.14 fold enrichment (6-mer frequency, TF over GST control)
ACCTAT | 1.26 fold enrichment (6-mer frequency, TF over GST control) | 1.16 fold enrichment (6-mer frequency, TF over GST control) | 1.2 fold enrichment (6-mer frequency, TF over GST control) | 1.25 fold enrichment (6-mer frequency, TF over GST control) | 1.25 fold enrichment (6-mer frequency, TF over GST control) | 1.11 fold enrichment (6-mer frequency, TF over GST control) | 1.17 fold enrichment (6-mer frequency, TF over GST control) | 1.16 fold enrichment (6-mer frequency, TF over GST control)
AGTGGC | 1.27 fold enrichment (6-mer frequency, TF over GST control) | 1.15 fold enrichment (6-mer frequency, TF over GST control) | 1.22 fold enrichment (6-mer frequency, TF over GST control) | 1.1 fold enrichment (6-mer frequency, TF over GST control) | 1.11 fold enrichment (6-mer frequency, TF over GST control) | 1.22 fold enrichment (6-mer frequency, TF over GST control) | 1.27 fold enrichment (6-mer frequency, TF over GST control) | 1.27 fold enrichment (6-mer frequency, TF over GST control)
